Screening data (PubChem)
JMJD2A Tudor: blocks the human JMJD2A Tudor domain; O75164; AlphaScreen JMJD2A-Tudor / H3K4me3 peptide binding; Potency, µM (series often up to 114 µM), inactives show at the highest dose activity change, negative = inhibition, actives largely listed as inhibitors; 390,000 compounds, 4.4% hits; also: % is scaled to controls: 0 for no effect and ±100 for the full control effect; nearly all actives have a fitted effect of over 50% in size
G9a block: blocks human histone lysine methyltransferase G9a. Q96KQ7. G9a H3K9 monomethylation, AlphaScreen, 2 h. Potency, µM (titrated, usually from 102 µM), without a hit: top-dose activity, negative = inhibition, actives largely listed as inhibitors. 350,000 compounds, 8.8% hits. AID 504332; also: % is scaled to controls: 0 for no effect and ±100 for the full control effect; nearly all actives have a fitted effect of over 75% in size
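Step 1: enzyme (final 20 nM) with compound, 15 min RT. Step 2: substrate peptide 500 nM and SAM 20 uM, 2 h RT. Step 3: anti-H3K9me1 antibody and AlphaScreen beads, 10 min, then plate read.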
Sfp inh: blocks B. subtilis Sfp PPTase activity; Biochemical Sfp PPTase activity, qHTS; Potency, µM, for the others: largest response in the series, negative = inhibition, actives largely listed as inhibitors; 310,000 compounds, 3.5% hits; AID 1490;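 also: the enzyme is Sfp with the accession as filed and its product quenches rhodamine fluorescence; 0% = enzyme reaction without inhibitor and -100% = no enzyme wells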
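Reaction rates are the 30-min fluorescence difference (ex 525, em 598 nm) in wells containing 15 nM Sfp, 5 uM rhodamine-CoA and 12.5 uM BHQ-2-YbbR at pH 7.6 with 10 mM MgCl2.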
HP1b binding inh: HP1-beta chromodomain-methylated histone interaction inhibition; P83916; AlphaScreen HP1-beta / biotin-H3K9me3 peptide binding; Potency, µM (highest dose often 114 µM), for the others: top-dose activity change, negative = inhibition, hits mostly inhibitors; 390,000 compounds, 0.56% hits; AID 540317; also: nearly all actives have a fitted effect of over 70% in size
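HP1-beta protein (50 nM final) preincubated 30 min at room temperature with biotinylated H3(1-18)K9me3 peptide (50 nM) in PBS pH 7.4, 0.01% Tween-20, then compound added for 30 min. AlphaScreen streptavidin donor/nickel chelate acceptor beads (10 ug/mL final), 30 min dark, luminescence read.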
BAZ2B block: blocks human BAZ2B | AID 504333 | Potency, µM (highest dose often 114 µM), inactives show at the top dose activity change, negative = inhibition, usual class: inhibitors | Q9UIF8 | AlphaScreen BAZ2B-H3K14Ac peptide displacement | 360,000 compounds, 4.4% hits; also: % is scaled to controls: 0 for no effect and ±100 for the full control effect; nearly all actives have a fitted effect of over 60% in size
Target sequence (Q9UIF8 whole entry, looked up): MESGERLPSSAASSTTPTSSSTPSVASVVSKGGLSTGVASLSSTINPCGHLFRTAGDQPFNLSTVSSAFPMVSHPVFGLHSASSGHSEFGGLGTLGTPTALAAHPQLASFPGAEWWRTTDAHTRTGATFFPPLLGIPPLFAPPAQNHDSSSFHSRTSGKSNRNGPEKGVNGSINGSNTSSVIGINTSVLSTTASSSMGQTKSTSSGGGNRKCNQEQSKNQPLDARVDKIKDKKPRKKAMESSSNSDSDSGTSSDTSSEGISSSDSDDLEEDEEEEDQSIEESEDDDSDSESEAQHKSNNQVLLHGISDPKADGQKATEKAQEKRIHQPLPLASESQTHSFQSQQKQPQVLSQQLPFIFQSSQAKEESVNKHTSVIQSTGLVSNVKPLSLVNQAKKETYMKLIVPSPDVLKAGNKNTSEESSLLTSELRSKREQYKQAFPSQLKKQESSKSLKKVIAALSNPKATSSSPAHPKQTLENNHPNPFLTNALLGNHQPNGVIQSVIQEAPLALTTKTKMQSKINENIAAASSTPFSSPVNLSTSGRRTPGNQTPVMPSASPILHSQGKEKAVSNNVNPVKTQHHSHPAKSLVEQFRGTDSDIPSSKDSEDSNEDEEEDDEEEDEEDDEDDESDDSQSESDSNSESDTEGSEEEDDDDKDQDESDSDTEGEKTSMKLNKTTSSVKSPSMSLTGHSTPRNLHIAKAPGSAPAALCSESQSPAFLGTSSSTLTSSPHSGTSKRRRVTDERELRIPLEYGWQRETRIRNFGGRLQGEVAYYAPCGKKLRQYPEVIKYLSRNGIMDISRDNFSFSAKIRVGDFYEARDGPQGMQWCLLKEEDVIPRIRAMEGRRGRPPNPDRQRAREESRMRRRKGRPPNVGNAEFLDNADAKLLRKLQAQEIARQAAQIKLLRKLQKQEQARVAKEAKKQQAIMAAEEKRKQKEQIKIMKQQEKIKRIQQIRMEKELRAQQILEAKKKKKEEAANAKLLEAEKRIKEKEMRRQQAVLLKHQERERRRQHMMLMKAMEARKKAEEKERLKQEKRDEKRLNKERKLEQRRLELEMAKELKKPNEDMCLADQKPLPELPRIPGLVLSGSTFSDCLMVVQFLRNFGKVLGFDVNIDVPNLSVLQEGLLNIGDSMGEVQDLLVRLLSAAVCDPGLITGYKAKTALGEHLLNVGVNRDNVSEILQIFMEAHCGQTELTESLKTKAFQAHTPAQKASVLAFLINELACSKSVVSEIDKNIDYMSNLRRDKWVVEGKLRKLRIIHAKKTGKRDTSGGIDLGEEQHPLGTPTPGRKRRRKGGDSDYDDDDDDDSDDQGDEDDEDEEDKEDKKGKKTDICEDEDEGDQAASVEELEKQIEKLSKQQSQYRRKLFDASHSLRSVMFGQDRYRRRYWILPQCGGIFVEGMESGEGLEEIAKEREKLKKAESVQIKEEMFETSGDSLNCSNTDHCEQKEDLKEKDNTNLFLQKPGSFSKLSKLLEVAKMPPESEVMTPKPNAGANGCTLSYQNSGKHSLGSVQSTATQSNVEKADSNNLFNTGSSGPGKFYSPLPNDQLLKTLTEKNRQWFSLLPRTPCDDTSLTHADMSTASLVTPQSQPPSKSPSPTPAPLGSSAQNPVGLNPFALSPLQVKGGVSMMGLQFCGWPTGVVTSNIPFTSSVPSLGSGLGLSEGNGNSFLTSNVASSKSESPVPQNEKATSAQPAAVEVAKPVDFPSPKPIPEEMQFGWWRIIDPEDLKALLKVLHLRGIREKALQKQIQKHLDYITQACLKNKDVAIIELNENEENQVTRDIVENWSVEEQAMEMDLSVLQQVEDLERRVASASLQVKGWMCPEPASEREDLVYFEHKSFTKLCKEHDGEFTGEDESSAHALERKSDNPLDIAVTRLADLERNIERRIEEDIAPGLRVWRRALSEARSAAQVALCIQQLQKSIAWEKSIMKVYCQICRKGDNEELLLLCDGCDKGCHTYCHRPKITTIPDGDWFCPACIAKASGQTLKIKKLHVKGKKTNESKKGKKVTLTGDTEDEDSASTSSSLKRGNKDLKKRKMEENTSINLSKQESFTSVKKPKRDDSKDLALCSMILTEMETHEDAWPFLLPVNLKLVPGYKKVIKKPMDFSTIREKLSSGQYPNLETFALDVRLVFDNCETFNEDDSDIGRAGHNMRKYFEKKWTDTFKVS
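AlphaScreen luminescence quantifies BAZ2B engagement of H3K14Ac peptide; the protein and biotinylated peptide are both at 50 nM final, buffer PBS pH 7.4 with 0.01% Tween-20, all steps at room temperature.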
TDP1 inh: TDP1 (human) enzyme inhibition | 350,000 compounds, 0.28% hits | recombinant TDP1, AlphaScreen DNA substrate cleavage | Q9NUW8 | Potency, µM (titrated, usually from 130 µM), inactives show at the highest dose activity change, negative = inhibition, hits mostly inhibitors | AID 485290; also: % is scaled to controls: 0 for no effect and ±100 for the full control effect; nearly all actives have a fitted effect of over 40% in size
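AlphaScreen read-out: signal falls as enzyme removes the 3' tyrosine-FITC from a 5'-biotinylated DNA oligo (15 nM, 5 min, RT). Enzyme was E. coli-made recombinant Tdp1 at 1 nM, exposed to compound for 15 min beforehand; beads 10 ug/ml, 10 min.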
The depositor's hits bear a star; ? = inconclusive; . = not tested or not shown; [ ] = another dose, or the depositor's remark. Hits are enriched below; roughly 12% of the tested compounds scored in any of these assays. Calls follow the shape of the dose curve; as a rule, active = well fitted curve in the direction sought with a large enough effect; inconclusive = small, poorly fitted or top-dose-only effect, or another doubt; inactive = no such curve, though single readings can be large; an effect the other way counts as inactive or inconclusive. Potency is read from the fitted curve at half-maximal effect.

SMILES	JMJD2A Tudor	G9a block	Sfp inh	HP1b binding inh	BAZ2B block	TDP1 inh
CCN(Cc1ccccc1)S(=O)(=O)c1ccc(C(=O)N(CCCN(C)C)c2nc3ccc(F)cc3s2)cc1	?	.	89µM*	-2%	28µM*	10%
OCCCNC(=S)Nc1ccc2nccnc2c1	-14%	.	-22%	44%	-13%	4%
CCOC(=O)N1CCN(C(=S)NC(=O)c2cc(Br)ccc2Cl)CC1	-12%	?	31%	7%	-15%	3%
COC(=O)CSc1nnc(-c2sc3cc(OC)ccc3c2Cl)n1C	9%[57.1 µM]	6.3µM*	3%	27%	-20%	2%
CCN(CC)c1cc(C)c2cc(NC(=O)c3ccc(Br)o3)ccc2n1	?	56µM*	?	-26%	?	9%
N#Cc1cccc2c1-c1ccccc1/C2=N/NC(N)=S	?	89µM*	-26%	-16%	?	.
Nc1c(S(=O)(=O)c2ccccc2)cnc2c(-c3ccc(F)cc3)cnn12	-6%	-1%	21%	35%	-5%	2%
O=C(/C=C/c1ccccc1)CC(=O)c1ccccc1O	25µM*	16µM*	?	-24%	?	.
CCOC(=O)c1c(NC(=O)c2cc(-c3ccc(OC)c(OC)c3)on2)sc(C)c1C	-2%	-33%[59 µM]	.	22%	4%	-5%
CCOc1ccc(CCNC(=O)c2ccc(CSCc3ccccc3C)o2)cc1OCC	-23%	?	.	41%	13%	5%
CCOc1ccc(N(CC(=O)NCc2ccccc2C)S(C)(=O)=O)cc1	-19%	.	2%	4%	11%	0%
CC[n+]1c(/C=C/c2ccc(OC)c(OC)c2)ccc2ccccc21	?	.	-12%	13%	?	.
COc1ccc(/C(O)=C2\C(=O)C(=O)N(Cc3ccco3)C2c2cc(OC)ccc2OC)cc1 (centres undefined)	89µM*	-81%[59 µM]	?	3%	?	4%
CC1(C)CCC(=NNC(N)=S)CC1	0.71µM*	.	.	?	.	.
O=C(C1CC(=O)N(c2ccc(F)cc2)C1)N1CCCCCC1 (centres undefined)	-18%	?	2%	-2%	-27%	4%
CCc1ccc(NC(=O)NCCCN2CCCC2=O)cc1	-15%	62%	2%	14%	-2%	1%
NC1=C(Cl)C(=O)c2ccccc2C1=O	89µM*	.	.	-19%	.	.
COc1ccc(NC(=S)NC(=O)c2csnn2)cc1	-9%	32µM*	-25%	25%	-27%	.
O=C(N/N=C/c1c[nH]c2ccc(Br)cc12)c1ccncc1	?	62%[59 µM]	7%	157%	-33%	89µM*
CN(C)c1ccc(/C=C2\N=C(C(C)(C)C)OC2=O)cc1	1%	45µM*	8%	32%	?	7%
CCN1C(=O)[C@H]2[C@H]3CN=C(SCC4CC4)N3[C@@](Cc3ccccc3)(C(=O)OC)[C@H]2C1=O	89µM*	.	.	9%	.	-3%[56.1 µM]
CCOC(=O)Nc1ccc2c(CN3CCN(S(=O)(=O)c4ccc(C(C)C)cc4)CC3)cc(=O)oc2c1	-2%	22%[12.7 µM]	.	42%	9%	0%
CCOc1cccc(C(=O)Nc2cc(C)c(O)c(-c3nc4ncccc4o3)c2)c1	4%	2%[59 µM]	.	28%	-5%	-3%
COc1ccc(C(=O)CSc2n[nH]c(-c3ccco3)n2)cc1	-12%	?	?	14%	-3%	5%
O=C(CCN1C(=O)c2ccc([N+](=O)[O-])cc2C1=O)Nc1nccs1	-6%[11.4 µM]	7%	-5%	51%	-1%	7%
SMILES	JMJD2A Tudor	G9a block	Sfp inh	HP1b binding inh	BAZ2B block	TDP1 inh
CCN(Cc1cccs1)C(=O)CN1C(=O)NC2(CCCc3ccccc32)C1=O (centres undefined)	-18%	6%[12.7 µM]	.	30%	8%	1%
CCN(CC)CCNC(=O)c1sc2nc3n(c(=O)c2c1C)CCCCC3	-12%	1%[59 µM]	.	39%	12%	0%
N[C@@H](Cn1c2c(c(=O)[nH]c1=O)CCC2)C(=O)O	.	29%[59 µM]	-8%	.	.	0%
CCC1CCCCN1C(=O)COc1c(Br)cc(Br)c2cccnc12 (centres undefined)	-19%	2%	-16%	15%	-33%	3%
O=[N+]([O-])c1cc(-n2cnnn2)ccc1N1CCC(Cc2ccccc2)CC1	10µM*	4%[0.501 µM]	-12%	-42%	28µM*	11%
N#Cc1cccc(NC(=O)C2CCN(S(=O)(=O)c3ccc4[nH]c(=O)ccc4c3)CC2)c1	-2%	-3%[59 µM]	.	25%[57 µM]	0%	-7%
C[C@H](CO)N1C[C@H](C)[C@@H](CN(C)S(=O)(=O)c2ccc(F)cc2)Oc2ccc(NC(=O)NC3CCCCC3)cc2C1=O	-8%	.	.	45%	.	1%
COc1cc(C(C2C(=O)CC(C)(C)CC2=O)C2C(=O)CC(C)(C)CC2=O)ccc1O	5%	38%[0.501 µM]	56µM*	50%	-12%	.
C=CCc1cc(C)ccc1OCCOCCN1CCN(C)CC1	7.9µM*	14µM*	79µM*	?	50µM*	1%
O=C(OCC(=O)c1ccc(Cl)s1)c1cnccn1	-29%	35µM*	2%	0%	?	2%
COCCN(CCOC)Cc1c(O)ccc2c1O/C(=C\c1ccc(C)o1)C2=O	-25%	1µM*	2.8µM*	-31%	?	.
CC(=O)N1CCN(c2ccc(NCc3ccco3)cc2)CC1	-17%	9%[0.501 µM]	.	32%	?	2%
CCn1c(-c2cc(Br)cc(OC)c2O)nc2cc(S(=O)(=O)N(C)C)ccc21	-34%	45µM*	-9%	15%	-13%	5%
C=CCOc1ccccc1OCC(O)CNC(C)C (centres undefined)	-18%	-32%[59 µM]	.	21%	-1%	.
C=CCNc1oc(-c2ccc(-c3ccccc3)cc2)nc1C#N	79µM*	.	.	18%	.	4%
C#CCOCCOCCOCCNc1nc(N2CCN(C(=O)CCCCCCCCCCNC(=O)[C@H]([C@@H](C)CC)n3cc(CCCCCN)nn3)CC2)nc(N2CCN(C(=O)CCCCCCCCCCNC(=O)[C@H](CCCCN)n3cc(CCCC(=O)O)nn3)CC2)n1	?	3%[2.33 µM]	.	11%	?	8%
